Growth data for 40 compounds are collected here from PubChem BioAssay (NCI).

Compounds without any hit were thinned out: in the full panel of roughly 83,000, 20% have a hit.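 Compound tested at a single concentration for 48 hours in 96-well plates; a percent growth value below 10 was scored as active.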 Values without a mark were called inactive. Calls of active or inactive are those of the source.

In the assay the test system is MDA-MB-468 breast. Nature of the assay: NCI-60 one-dose screen, 48 h (100 = growth as untreated, 0 = no growth, -100 = all killed). The conditions noted are these: 10 µM unless noted.
Regarding `O=C1c2cccc(NCCN=Cc3cc([N+](=O)[O-])ccc3O)c2C(=O)c2c(NCCN=Cc3cc([N+](=O)[O-])ccc3O)cccc21`, the growth was 43.4%.
Consider `CCN(CC)c1ccc(/C=C/C(=O)c2cccc(NS(C)(=O)=O)c2)cc1`, for which the growth is 35.4%.
With `COc1ccc2[nH]c(O)c(/C=c3/ccc4c(c3)N=C(c3ccc(C(F)(F)F)cc3)N=4)c2c1`, the growth is 93.8%.
Turning to `Cc1cc(N2CCCC2)nc(N(CCCNc2ccnc3cc(Cl)ccc23)Cc2ccccn2)n1`, the growth was 53.2%.
`CNC(=O)c1c(NC(=O)c2cccc(C(F)(F)F)c2)sc2c1CCC(=O)C2`: the growth is -28% (active).
Under `O=C(CCCCCCSc1nc(-c2ccccc2)cc(-c2ccc(Cl)cc2)n1)NO` stands 4.78% (active); under `CCCCOc1ccc(/C(C)=N/Nc2cc(C)nc3ccc(Br)cc23)cc1`, 113%; under `COCc1c(-c2ccc(NC(=O)Nc3cc(C(F)(F)F)ccc3F)c(F)c2)c2c(N)ncnn2c1CN1CCOCC1`, -54.8% (active).
On to `O=C1C2=C(Nc3cc(Cl)ccc3N2)OC1c1c[nH]c2ccc(COc3ccccc3)cc12` (stereo not given), for which the growth is 48.2%.
`CCOP(=O)(OCC)/C(C#N)=C/c1c(C)[nH]c2ccccc12`: the growth was 99.7%.
Consider `O=S(=O)(NCCNc1cc(-c2cn(-c3ccccc3)nc2-c2ccccc2)ccn1)c1ccc(F)cc1`, for which the growth was 58%.
Next, `Nc1nc(Cn2c(-c3nonc3N)nc3ccccc32)nc(N2CCCCC2)n1`: 72.8%; `CCOC(=O)Cc1cnc(N/N=C(\C)c2cc3ccccc3o2)s1`: 99.8%.
Turning to `N#Cc1c(-c2ccccc2)cc(-c2ccccc2)n(CC(=O)NO)c1=O`, the growth is 43.5%.
As for `CCOCC(=O)C(C#N)c1ccc(Cl)c(Cl)c1` (stereo not given), the growth is 90.9%.
In the case of `O=C1/C(=C/c2ccc([N+](=O)[O-])cc2)COc2ccc(O)c(O)c21`, the growth is -90.9% (active).
With `NC(=NCCCC1(c2ccccc2)CCCC1)Nc1ccc(Cl)cc1`, the growth was -83.1% (active).
On to `CCOC(=O)CNC1=C(Cl)C(=O)N(Cc2ccc(Cl)cc2)C1=O`, for which the growth was 105%.
Turning to `COc1ccc(/C=C/C(=O)c2cccc(OCCCCOc3cccc(C(=O)/C=C/c4ccc(OC)c(OC)c4)c3)c2)cc1OC`, the growth was 23.1%.
Under `COc1ccc(C(O)(CCC(C)C)C(CN2CCOCC2)c2ccc(Cl)cc2)cc1` (stereo not given) stands 80.6%; under `Nc1c(C(=O)C[C@@H](N)CO)ccc2c1C(=O)CCO2`, -14.1% (active).
For `Cc1ccc(/C=C2\SC(=S)N(CC(=O)NCCCN3CCOCC3)C2=O)cc1`, the growth is 94.9%.
In the case of `CCC(=O)Nc1nnc(Cc2ccc(OC)c(OC)c2)s1`, the growth is -2.42% (active).
Under `Cc1ccc2nc(Cl)c(-c3nc4ccccc4o3)cc2c1` stands 100%.
On to `C#CC#CC#CC#CC#CC#CC#CC#CCC1OC[C@H](COC(=O)O[C@@H](C(=O)O[C@H]2C[C@@]3(O)[C@@H](OC(=O)c4ccccc4)[C@@H]4[C@]5(OC(C)=O)CO[C@@H]5C[C@H](O)[C@@]4(C)C(=O)[C@H](OC(C)=O)C(=C2C)C3(C)C)[C@@H](NC(=O)c2ccccc2)c2ccccc2)O1` (stereo not given in full), for which the growth was 8.69% (active).
For `COc1c(N2CC3CCCNC3C2)c(F)cc2c(=O)c(C(=O)N/N=C/c3c[nH]c4ccccc34)cn(C3CC3)c12` (stereo not given), the growth is 100%.
Under `C=C1/C(=C\C=C2/CCC[C@]3(C)[C@@H]([C@H](C)CCCC(C)(C)O)CC[C@@H]23)C[C@@H](OC(=O)CBr)C[C@@H]1O` stands 72.8%; under `CCOC(=O)C#Cc1c(C(=O)OCC)nnn1[C@@H]1O[C@H](COC)[C@@H](OC)[C@H]1OC`, -20.5% (active).
With `O=C(CSc1nnnn1-c1ccccc1)Nc1ccc(Oc2ccccc2)cc1`, the growth is 115%.
As for `CCOC(=O)C/C(C)=N\O`, the growth is 98.2%.
For `O=c1[nH]c(=S)c2c(n1CCCO)CCC2`, the growth is 106%.
With `O=NC1CC=CCC1c1ccccc1` (stereo not given), the growth was 104%.
On to `Cc1cnc(C(=O)NNc2nc3sc4c(c3c(=O)n2C)C(C)CCC4)cn1` (stereo not given), for which the growth is -28% (active).
Consider `C=CCO[C@H]1CO[C@H]2[C@@H]1OC[C@@H]2Oc1ccc(Nc2ccnc(Nc3ccc(O[C@H]4CO[C@H]5[C@@H]4OC[C@@H]5OCC=C)c(Cl)c3)n2)cc1Cl`, for which the growth is -84.5% (active).
Turning to `C/C(=C(/c1ccccc1)c1ccc(OCC(O)CN2CCOCC2)cc1)c1ccccc1` (stereo not given), the growth was 85.1%.
As for `CCCCC(CCCC)(S(=O)(=O)CC)S(=O)(=O)CC`, the growth is 98.2%.
For the compound `Cc1cc(C)cc(NC(=O)Cn2nncc2CN2C(=O)CSC2=O)c1`, the growth was 97%.
Under `COc1ccc(-c2ccc3c4c(cccc24)C(=O)N(N2C(=O)c4cccc5cccc(c45)C2=O)C3=O)cc1` stands 96.5%.
With `O=S(=O)(Nc1cc(Br)c(O)c2ccccc12)c1ccc(F)cc1`, the growth was -48.5% (active).
With `COC(=O)c1c(C)nc(C)c2c1C(=O)C(Br)=C(NCCCCO)C2=O`, the growth was 29.5%.
